Test [1] can be described thus: qHTS RealTime-Glo MT Cell Viability Assay in HEK293 cells - 16 hour (AID 1224872). Note: nearly all actives have a fitted effect of over 50% in size. Note: potency is the fitted concentration of half-maximal effect. Put shortly:
(§1)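 Viability tracked continuously by luminescence as live cells reduce a prosubstrate for NanoLuc; HEK293 cells preincubated 5 h, compound-treated at 37 C, and read at 0, 8, 16, 24, 32 and 40 h.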

Test [2] is described as follows: qHTS RealTime-Glo MT Cell Viability Assay in HepG2 cells - 8 hour (AID 1224873). Note: nearly all actives have a fitted effect of over 55% in size. Note: potency is the fitted concentration of half-maximal effect. Put shortly:
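HepG2 cells mixed with RealTime-Glo MT reagents (NanoLuc plus cell-permeant prosubstrate) were seeded at 600 cells/well, incubated 5 h at 37 C/5% CO2, then pinned with compounds in DMSO; nonlytic luminescence tracked viability during 40 h treatment.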
(In general: Quantitative high-throughput screening tests each substance at several concentrations.)

The nature of test [3]: qHTS RealTime-Glo MT Cell Viability Assay in HEK293 cells - 40 hour (AID 1224874). Note: nearly all actives have a fitted effect of over 50% in size. Note: potency is the fitted concentration of half-maximal effect. Conditions: RealTime-Glo luminescence; max response: stronger effect = lower value. Put shortly:
(§2)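 HEK293 cells mixed with RealTime-Glo reagents (NanoLuc plus cell-permeant prosubstrate) at 600 cells/well, preincubated 5 h at 37 C/5% CO2, then given 23 nL compound in DMSO. Nonlytic luminescence from viable cells was read at 0, 8, 16, 24, 32 and 40 h.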

Test [4] is described as follows: A CellTox Green Cytotoxicity Assay to monitor cytotoxicity in HEK293 cells - 24 hour (AID 1224875). Note: nearly all actives have a fitted effect of over 45% in size. Note: potency is the fitted concentration of half-maximal effect. Summed up:
(§3)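 HEK293 cells premixed with CellTox Green dye were seeded at 600 cells/well and left 5 h at 37 C/5% CO2 before pin transfer of 23 nL compound in DMSO. Fluorescence from dye bound to dead-cell DNA was read during 40 h treatment.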

Test [5] is described as follows: A CellTox Green Cytotoxicity Assay to monitor cytotoxicity in HepG2 cells - 16 hour (AID 1224876). Note: nearly all actives have a fitted effect of over 45% in size. Note: potency is the fitted concentration of half-maximal effect. Put shortly: (§4)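 HepG2 cells were seeded together with the CellTox Green dye at 600 cells/well, left 5 h at 37 C/5% CO2, then given compounds in DMSO. Fluorescence from dye bound to dead-cell DNA was read repeatedly over 40 h of treatment at 37 C.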
A short description of test [6]: qHTS RealTime-Glo MT Cell Viability Assay in HepG2 cells - 32 hour (AID 1224877). Note: nearly all actives have a fitted effect of over 55% in size. Note: potency is the fitted concentration of half-maximal effect. Put shortly: (§5)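 Viability was tracked continuously by NanoLuc luminescence from prosubstrate reduced by living HepG2 cells, at successive time points over 40 h of compound exposure. Cells with reagent were preincubated 5 h at 37 °C before compound addition.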
A short description of test [7]: A CellTox Green Cytotoxicity Assay to monitor cytotoxicity in HepG2 cells - 24 hour (AID 1224878). Note: nearly all actives have a fitted effect of over 45% in size. Note: potency is the fitted concentration of half-maximal effect. Put shortly: as §4
The nature of test [8]: A CellTox Green Cytotoxicity Assay to monitor cytotoxicity in HepG2 cells - 40 hour (AID 1224879). Note: nearly all actives have a fitted effect of over 40% in size. Note: potency is the fitted concentration of half-maximal effect. Put shortly: as §4
Test [9] can be described thus: qHTS RealTime-Glo MT Cell Viability Assay in HEK293 cells - 0 hour (AID 1224880). Note: nearly all actives have a fitted effect of over 45% in size. Note: potency is the fitted concentration of half-maximal effect. Put shortly: as §2
The nature of test [10]: A CellTox Green Cytotoxicity Assay to monitor cytotoxicity in HEK293 cells - 32 hour (AID 1224881). Note: nearly all actives have a fitted effect of over 40% in size. Note: potency is the fitted concentration of half-maximal effect. Put shortly: as §3
A short description of test [11]: A CellTox Green Cytotoxicity Assay to monitor cytotoxicity in HepG2 cells - 0 hour (AID 1224882). Note: nearly all actives have a fitted effect of over 35% in size. Note: potency is the fitted concentration of half-maximal effect. Summed up:
as §4

The nature of test [12]: A CellTox Green Cytotoxicity Assay to monitor cytotoxicity in HepG2 cells - 32 hour (AID 1224883). Note: nearly all actives have a fitted effect of over 50% in size. Note: potency is the fitted concentration of half-maximal effect. Put shortly: as §4
Test [13] is described as follows: A CellTox Green Cytotoxicity Assay to monitor cytotoxicity in HEK293 cells - 8 hour (AID 1224884). Note: nearly all actives have a fitted effect of over 35% in size. Note: potency is the fitted concentration of half-maximal effect. Put shortly: as §3
Test [14] can be described thus: qHTS RealTime-Glo MT Cell Viability Assay in HepG2 cells - 16 hour (AID 1224885). Note: nearly all actives have a fitted effect of over 50% in size. Note: potency is the fitted concentration of half-maximal effect. Put shortly: as §5
The nature of test [15]: qHTS RealTime-Glo MT Cell Viability Assay in HEK293 cells - 24 hour (AID 1224886). Note: nearly all actives have a fitted effect of over 50% in size. Note: potency is the fitted concentration of half-maximal effect. Summed up:
as §1

Test [16] is described as follows: qHTS RealTime-Glo MT Cell Viability Assay in HEK293 cells - 8 hour (AID 1224887). Summed up:
as §2

The nature of test [17]: A CellTox Green Cytotoxicity Assay to monitor cytotoxicity in HEK293 cells - 16 hour (AID 1224888). Note: nearly all actives have a fitted effect of over 35% in size. Note: potency is the fitted concentration of half-maximal effect. Put shortly:
as §3

Test [18] in a line: qHTS RealTime-Glo MT Cell Viability Assay in HepG2 cells - 0 hour (AID 1224889). Note: nearly all actives have a fitted effect of over 50% in size. Note: potency is the fitted concentration of half-maximal effect. Put shortly: as §5
A short description of test [19]: A CellTox Green Cytotoxicity Assay to monitor cytotoxicity in HepG2 cells - 8 hour (AID 1224890). Note: nearly all actives have a fitted effect of over 45% in size. Note: potency is the fitted concentration of half-maximal effect. Summed up:
as §4

Test [20] in a line: qHTS assay to identify small molecule antagonists of the estrogen receptor alpha (ER-alpha) signaling pathway using the BG1 cell line in the presence of 0.1 nM 17-beta-estradiol - cell viability counter screen (AID 1259241). Note: nearly all actives have a fitted effect of over 40% in size. Note: potency is the fitted concentration of half-maximal effect. Put shortly:
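Cells were plated and left 24 hr, compounds in DMSO were pinned in, 17beta-estradiol was added to 0.1 nM final, and after 22 hr CellTiter-Fluor reagent was added for 30 min before fluorescence was read.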

Where “and” joins values, the source holds several entries; their conditions need not be identical. Equal values may be shown once. Results filed as inconclusive are left out. The source holds several records for some structures; these can differ, active in one and inactive in another. Calls of active or inactive are those of the source. Calls come from the whole dose curve; as a rule, active = well fitted curve in the direction sought with a large enough effect in the repeat runs; inconclusive = weak or mixed curves; inactive = no such curve, though single readings can be large; an effect the other way counts as inactive or inconclusive.
% is set by controls: 0 for no effect and ±100 for the full control effect.

On to `NC1CCCCC1`, for which the Potency entry in [1], in [2], in [4], in test [5], in [6] and in [7] was “inactive” throughout. Moreover, the Potency entry in test [8], in [9], in [10], in test [11], in test [12] and in test [13] was “inactive” throughout. The Potency entry in test [14], in [15], in test [16], in test [17], in test [18] and in [19] was “inactive” throughout. In addition, in [3], the max response is 1.81% (inactive) [middle of 4 runs].
In the case of `O=C1OC2(c3ccccc31)c1cc(Br)c(O)c(Br)c1Oc1c2cc(Br)c(O)c1Br`, the Potency result in test [1], in test [2], in test [6], in test [14] and in [15] was “inactive” throughout. Besides, in test [3], the max response was -26.3% (inactive) and -6.61% (inactive). Moreover, the Potency was 4.43 µM (active) and 7.11 µM (active) and 9.52 µM (active) in test [4]; 4.97 µM (active) and 14.2 µM (active) and 23.9 µM (active) in test [5]; 4.97 µM (active) and 12.7 µM (active) and 23.9 µM (active) in [7]; 5.58 µM (active) and 14.2 µM (active) and 23.9 µM (active) in test [8]; 9.92 µM (active) and 17.9 µM (active) and 23.9 µM (active) in test [9]; 4.97 µM (active) and 7.11 µM (active) and 21.3 µM (active) in test [10]. For the same molecule, the Potency in test [11] was 9.92 µM (active) and 11.3 µM (active) and 23.9 µM (active); in [12], 5.58 µM (active) and 14.2 µM (active) and 23.9 µM (active); in test [13] it was 5.58 µM (active) and 12.7 µM (active) and 19 µM (active); in [17], 4.43 µM (active) and 7.11 µM (active) and 19 µM (active); in [18] it was 9.92 µM (active) and 20 µM (active); in test [19], 5.58 µM (active) and 14.2 µM (active) and 21.3 µM (active). Also, in test [20], the Potency is 7.81 µM (active) and 22.3 µM (active) and 11.9 µM (active).
As for `O=c1[nH]cnc2c1ncn2[C@H]1CC[C@@H](CO)O1`, the Potency result in test [1], in test [2], in [4], in test [5], in [6] and in test [7] was “inactive” in each case. The Potency entry in test [8], in test [9], in test [10], in test [11], in [12] and in test [13] was “inactive” throughout. For the same molecule, the Potency entry in test [14], in [15], in test [16], in test [17], in test [18] and in test [19] was “inactive” each time. The Potency entry in test [20] is “inactive”. The max response in test [3] is 9.2% (inactive) and 0.925% (inactive) and -0.369% (inactive).
As for `Cc1cccc(C)c1`, the Potency entry in test [1], in test [2], in test [4], in test [5], in test [6] and in [7] was “inactive” throughout. Also, the Potency result in test [8], in test [9], in [10], in [11], in test [12] and in [13] was “inactive” each time. Also, the Potency entry in [14], in test [15], in [17], in test [18] and in [19] was “inactive” in each case. The max response in test [3] was -11.1% (inactive) and -3.52% (inactive) and 0.116% (inactive).
`O=C1c2c(O)cccc2Cc2cccc(O)c21`: the Potency result in [1], in test [2], in test [4], in [5], in test [6] and in test [7] was “inactive” in each case. In addition, the Potency entry in test [8], in test [9], in test [10], in test [11], in test [12] and in [13] was “inactive” in each case. Further, the Potency result in test [14], in test [15], in [17], in test [18] and in test [19] was “inactive” throughout. Also, the max response in test [3] was -2.74% (inactive) and 0.603% (inactive) and 0.249% (inactive).
Regarding `C[C@](N)(Cc1ccc(O)c(O)c1)C(=O)O`, the Potency result in test [1], in [2], in test [4], in test [5], in [6] and in test [7] was “inactive” each time. Moreover, the Potency entry in test [8], in test [9], in test [10], in test [11], in test [12] and in test [13] was “inactive” in each case. The Potency entry in test [14], in test [15], in test [16], in [18] and in test [19] was “inactive” each time. Moreover, in [3], the max response is -19.7% (inactive) and -21.3% (inactive) and 9.87% (inactive).
As to `CCCCCCCCCCCCCCCC[N+](C)(C)Cc1ccccc1`, the Potency in [1] was 25.3 µM (active) and 28 µM (active); in test [2], 63.6 µM (active) and 39.6 µM (active) and 23.9 µM (active); in [3], 4.5 µM (active) and 7.9 µM (active) and 3.01 µM (active); in test [4], 50.5 µM (active) and 31.4 µM (active) and 21.3 µM (active); in test [5] it was 50.5 µM (active) and 19.8 µM (active) and 23.9 µM (active); in test [6] it was 16 µM (active) and 14 µM (active) and 9.52 µM (active). Besides, the Potency in test [7] was 25.3 µM (active) and 17.7 µM (active) and 19 µM (active); in test [8], 20.1 µM (active) and 14 µM (active) and 10.7 µM (active); in test [10], 50.5 µM (active) and 44.4 µM (active) and 23.9 µM (active); in test [12] it was 25.3 µM (active) and 15.8 µM (active) and 10.7 µM (active); in [13], 45 µM (active) and 15.8 µM (active) and 21.3 µM (active); in test [14] it was 25.3 µM (active) and 19.8 µM (active) and 21.3 µM (active). Also, the Potency was 8.98 µM (active) and 22.3 µM (active) and 3.01 µM (active) in [15]; 63.6 µM (active) and 35.3 µM (active) and 26.8 µM (active) in [19]. Further, the Potency result in [9], in [11], in test [18] and in test [20] was “inactive” throughout.
For the molecule `CN1CCC[C@H]1c1cccnc1`, the Potency result in test [1], in test [2], in [4], in [5], in test [6] and in test [7] was “inactive” each time. Besides, the Potency entry in test [8], in [9], in test [10], in [11], in test [12] and in test [13] was “inactive” throughout. Moreover, the Potency entry in test [14], in test [15], in test [16], in [18], in test [19] and in test [20] was “inactive” each time. Further, the max response in test [3] was -1.49% (inactive) and 19.5% (inactive) and 2.35% (inactive).
With `CCOc1ccc(NC(C)=O)cc1`, the Potency result in [1], in test [2], in test [4], in test [5], in test [6] and in test [7] was “inactive” in each case. Further, the Potency entry in test [8], in test [9], in test [10], in test [11], in test [12] and in [13] was “inactive” throughout. The Potency entry in [16], in [18], in test [19] and in test [20] was “inactive” throughout. The Potency in [3] was 21.9 µM (active); in test [15] it was “inactive and 21.9 µM (active)”. For the same molecule, in test [3], the max response was 2.25% (inactive) and 1.74% (inactive).

These data come from PubChem BioAssay (Tox21).
